Here are results for 40 compounds from PubChem BioAssay (EPA / NIEHS).

Molecules are shown by their SMILES. Where “and” joins values, the source holds several entries; their conditions need not be identical. Equal values may be shown once. Calls of active or inactive are those of the source. Rule for the calls: active = hit-call score of the fitted dose curve at least 0.9, where 1 is the maximum; inactive = score below 0.9.

Sequence of Apoptosis regulator Bcl-2 (Homo sapiens) (P10415 whole entry, looked up): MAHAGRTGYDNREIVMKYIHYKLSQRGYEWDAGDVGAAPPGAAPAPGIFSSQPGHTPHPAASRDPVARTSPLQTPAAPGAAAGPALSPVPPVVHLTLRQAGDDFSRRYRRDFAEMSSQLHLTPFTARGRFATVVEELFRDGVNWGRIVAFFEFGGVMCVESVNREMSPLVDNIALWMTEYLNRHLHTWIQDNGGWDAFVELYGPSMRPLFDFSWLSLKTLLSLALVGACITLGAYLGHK

Read-out in this assay: Apoptosis regulator Bcl-2 (Homo sapiens) (UniProt P10415)
The assay can be described thus: LTEA_HepaRG_BCL2: Life Technologies and Expression Analysis (LTEA) Assay for Bcl-2 gene using HepaRG (AID 2283475).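 Note: BCL2 transcript by TaqMan qRT-PCR normalised to ACTB GAPDH and POLR2A.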 The settings on record: mRNA level, 48 h; actives raise or lower the signal. As to the method: LTEA_HepaRG is a cell based, multiplexed-readout assay that uses HepaRG, a human liver cell line, with measurements taken at 48 hours after chemical dosing on a 96-well plate.LTEA_HepaRG_BCL2 is one of 102 assay component(s) measured in the LTEA HepaRG cell culture assay. It is a marker of Cell proliferation, survival, death.Data from the assay component LTEA_HepaRG_BCL2 was analyzed into 1 endpoint. This assay endpoint, LTEA_HepaRG_BCL2, was analyzed with bidirectional fitting relative to DMSO as the negative control and baseline of activity. Using a type of inducible reporter, measures of mRNA induction for gain or loss-of-signal activity can be used to understand regulation of transcription factor activity. To generalize the intended target to other relatable targets, this assay endpoint is annotated to the cell cycle intended target family, where the subfamily is Cell proliferation, survival, death.
A total of 1060 chemcials from the ToxCast library were tested in eight-point concentration-response experiments. Cell culture and cytotoxicity assays were conducted at Thermo Fisher Scientific's Custom Services facility (Madison, WI). A single lot of human HepaRG cells (Thermo Fisher Scientific, Frederick, MD) was used for the cell culture experiments. 96-well format collagen type I coated plates of human HepaRG cells were prepared using established methods. Briefly, cryopreserved HepaRG cells were thawed, plated at a density of approximately 100,000 cells/well in HepaRG Thaw, Plate, and General Purpose media (HPRG770, Thermo Fisher Scientific), and incubated for 48 hours. 0.5% DMSO was selected as vehicle control to balance the requisite need of DMSO in HepaRG cultures to maintain differentiation (for example, baseline metabolism, proportions of hepatocytes vs. cholangiocytes), while enabling further hepatic receptor pathway activation (for example, PXR and CAR) in response to chemical exposure. 48 hours after plating, the culture medium was replaced with HepaRG Serum-Free Incudtion Media. Cells were exposed to each test chemical in duplicate and maintained in CO2 incubators for another 48 hours. Chemical plates were thawed to room temperature and 200x concentrations of treatment groups were prepared. 8-point conentration-reponse curves were made with the highest exposure at 100 uM, followed by half-log dilutions, all in 0.5% DMSO. Each test plate contained variouse controls, induction positive controls (1mM phenobarbital), cytotoxicity positive controls ([…] aflatoxin B1), vehicle controls (0.5% DMSO), and total lysis controls (0.5% DMSO). Cell morphology images were taken using an Essen IncuCyte FLR automated microscope, with six 96-well plates imaged in about 24 minutes. Images were captured and exported and JPEG files. Spent culture media was transfered to black-well plates for the LDH assay, and remaining media was sorted at -80 C for later use. Cells were treated with RLT buffer and frozen until shipped for gene expression analysis. Total RNA was isolated from the cell suspension in 75 uL of Buffer RLT (Qiagen, Germantown, MD 20874) by Quintiles/Expression Analysis (Durham, NC) using a custom isolation procedure. Total RNA from each plate well was transferred to a preamplification plate. Fluidigm's 96.96 Dynamic ArrayTM (Fluidigm, Amsterdam, the Netherlands) technology was used for gene expression analyses by quantitative reverse transcription polymerase chain reaction (qRT-PCR, performed by Quintiles/Expression Analysis, Durham, NC)89. Standard TaqManTM Assays (Applied Biosystems/ThermoFisher Scientific, Foster City, CA) were used to assess the expression of 93 genes selected based on their selectivity and sensitivity to important hepatic receptors known to be modulated by environmental chemicals; importance in human hepatocyte functionality; and hepatotoxicity. […]
Regarding `C#CCN1C(=O)COc2cc(F)c(N3C(=O)C4=C(CCCC4)C3=O)cc21`, the call was inactive.

On to `CCOCN(C(=O)CCl)c1c(C)cccc1CC`, for which the outcome was inactive.

Turning to `CC(C)(C)C(O)C(Oc1ccc(Cl)cc1)n1cncn1` (stereo not given), the outcome was inactive.

Regarding `CCOC1Oc2ccc(OS(C)(=O)=O)cc2C1(C)C` (stereo not given), the AC50 was 82.1 µM (active).

Take `CNC(=O)Oc1cccc(N=CN(C)C)c1`: the outcome was inactive.

Regarding `CCCN(CCOc1c(Cl)cc(Cl)cc1Cl)C(=O)n1ccnc1`, the AC50 is 28.9 µM (active).

As for `ClC1C(Cl)C(Cl)C(Cl)C(Cl)C1Cl` (stereo not given), the compound was classed as inactive.

With `Oc1ccc(Cl)cc1Cc1ccccc1`, the compound was called inactive.

`Clc1ccccc1-c1nnc(-c2ccccc2Cl)nn1`: the result was inactive.

In the case of `O=S(=O)(O)C(F)(F)C(F)(F)C(F)(F)C(F)(F)C(F)(F)C(F)(F)C(F)(F)C(F)(F)F`, the AC50 is 50 µM (active) and 65.5 µM (active) and 48 µM (active).

For `O=C(O)COc1ccc(Cl)cc1Cl`, the result was inactive.

Consider `CCN(CC)C(=O)SCc1ccc(Cl)cc1`, for which the compound was classed as inactive.

Consider `CCC(C)Nc1c([N+](=O)[O-])cc(C(C)(C)C)cc1[N+](=O)[O-]` (stereo not given), for which the outcome was inactive.

As for `CCCN(CCC)c1c([N+](=O)[O-])cc(C(F)(F)F)cc1[N+](=O)[O-]`, the result was inactive.

As to `CC(C)(C)C(O)/C(=C\c1ccc(Cl)cc1Cl)n1cncn1` (stereo not given), the AC50 is 21.8 µM (active).

For the compound `COc1nn(CSP(=S)(OC)OC)c(=O)s1`, the compound was called inactive.

Regarding `O=C(NC(=O)c1c(F)cccc1F)Nc1ccc(OC(F)(F)C(F)OC(F)(F)F)c(Cl)c1` (stereo not given), the call was inactive.

For `N#Cc1c(Cl)c(Cl)c(Cl)c(C#N)c1Cl`, the result was inactive.

As for `OCCOc1ccccc1`, the call was inactive.

As to `O=C(Nc1ccccc1)Nc1cnns1`, the compound was called inactive.

Turning to `CNC(=O)Oc1ccccc1OC(C)C`, the compound was called inactive.

Take `O=[N+]([O-])c1c(Cl)c(Cl)c(Cl)c(Cl)c1Cl`: the call was inactive.

Take `CNC(=O)/C=C(\C)OP(=O)(OC)OC`: the compound was called inactive.

For the compound `N#CN`, the result was inactive.

With `O=[N+]([O-])/N=C1\NCCN1Cc1ccc(Cl)nc1`, the call was inactive.

Consider `CCc1ccc(C(=O)NN(C(=O)c2cc(C)cc(C)c2)C(C)(C)C)cc1`, for which the result was inactive.

Take `Cc1[nH]c(=O)n(C(C)(C)C)c(=O)c1Cl`: the compound was classed as inactive.

On to `Oc1cc(Cl)ccc1Oc1ccc(Cl)cc1Cl`, for which the result was inactive.

With `CC1(c2ccc(Oc3ccccc3)cc2)OC(=O)N(Nc2ccccc2)C1=O` (stereo not given), the concentration at half-maximal activity (AC50) is 9.6 µM (active).

In the case of `O=S1OCC2C(CO1)C1(Cl)C(Cl)=C(Cl)C2(Cl)C1(Cl)Cl` (stereo not given), the AC50 was 84.7 µM (active).

In the case of `CN1CSC(=S)N(C)C1`, the compound was called inactive.

On to `CC1(C)C(C=C(Cl)Cl)C1C(=O)OC(C#N)c1ccc(F)c(Oc2ccccc2)c1` (stereo not given), for which the compound was classed as inactive.

On to `CCC(C)(NC(=O)c1cc(Cl)c(C)c(Cl)c1)C(=O)CCl` (stereo not given), for which the compound was called inactive.

With `O=C(O)C(F)(F)C(F)(F)C(F)(F)C(F)(F)C(F)(F)C(F)(F)C(F)(F)F`, the outcome was inactive.

On to `C[C@H]1[C@H](c2ccc(Cl)cc2)SC(=O)N1C(=O)NC1CCCCC1`, for which the AC50 is 76 µM (active).

With `CNC(=O)CSP(=S)(OC)OC`, the outcome was inactive.

For `CCC(C)(C)C(=O)OC1=C(c2ccc(Cl)cc2Cl)C(=O)OC12CCCCC2`, the compound was classed as inactive.

Take `COP(=S)(OC)Oc1ccc(SC)c(C)c1`: the call was inactive.

Turning to `CC[C@H](C)[C@H]1O[C@]2(C=C[C@@H]1C)C[C@@H]1C[C@@H](C/C=C(\C)[C@@H](O[C@H]3C[C@H](OC)[C@@H](O[C@H]4C[C@H](OC)[C@@H](O)[C@H](C)O4)[C@H](C)O3)[C@@H](C)/C=C/C=C3\CO[C@@H]4[C@H](O)C(C)=C[C@@H](C(=O)O1)[C@]34O)O2` (tested in a mixture with another compound), the AC50 was 9.08 µM (active).

Consider `O=C1c2ccccc2C(=O)N1SC(Cl)(Cl)Cl`, for which the result was inactive.

Broadly, the AC50 is the concentration giving half of the maximal activity seen.
